# Rows were chosen to be rich in hits. Some 1.8% of all compounds tested hit in one or more screens of this group.
# PrP 5UTR inh = inhibition of PrP 5' UTR reporter expression. inhibition, % (test concentration not listed). actives 0.35% (n = 340,000). cell-based PrP 5' UTR mRNA reporter, plate reader; in the data active = inhibition above about 52%; also: 0 = median of the neutral control wells
# PriA SSB inh = blocks PriA binding to SSB C-terminal tail. AID 1272365. actives 0.6% (n = 430,000). AlphaScreen SSBct-PriA binding, biotinylated peptide. inhibition, % at 33 µM; in the data active = inhibition mostly above about 37%, no sharp cut-off; inactive = mostly below about 20%;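 also: plate controls were negative control peptide for no effect and reference peptide for full effect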
# PfHsp40 rescue = restores yeast growth despite PfHsp40 toxicity; S. cerevisiae expressing PfHsp40, growth rescue, ATP luminescence; growth rescue, % at 12.5 µM; actives 0.68% (n = 340,000); in the data active = growth rescue above about 28%, passing the limit was not always enough;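 also: yeast W303a lacking pdr1 and pdr3 grown in galactose medium; growth measured after three days at 30 °C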
# PrPC TRFRET = cell surface PrPC inhibition, primary TR-FRET screen. actives 0.43% (n = 370,000). inhibition, % at 13.8 µM. TR-FRET read-out. P04156; in the data active = inhibition above about 24%; also: 0% = median of the test wells and 100% = reference compound wells
# MazF activator = activators of E. coli MazEF toxin-antitoxin RNase | P0AE70 | FAM/BHQ RNA-DNA oligo cleavage fluorescence, 5 h | activation, % at 20 µM | actives 0.32% (n = 350,000) | AID 504720; in the data active = activation above about 50%
# PrP 5UTR single = prion 5' UTR mRNA inhibition, cherry-pick retest. actives 48% (n = 1,100). inhibition, % at 2.5 µM. cell-based prion protein 5' UTR reporter, plate reader. shares compounds with PrP 5UTR inh; in the data active = inhibition above about 54%
# PrPC confirm = confirmation of inhibitors of cell surface human prion protein | actives 65% (n = 1,500) | inhibition, % at 13.8 µM | cell surface PrPC level, TR-FRET | shares compounds with PrPC TRFRET | AID 743200; in the data active = inhibition above about 25%
# LD9 tox = LD9 cell cytotoxicity, PrPc inhibitor counter-screen. actives 29% (n = 1,500). inhibition, % at 13.8 µM. shares compounds with PrPC TRFRET. LD9 cells cytotoxicity, luminescence viability; in the data active = inhibition above about 9.5%
# * = called active by the depositor; i = inactive; u = inconclusive; x = no result given.
SMILES,PrP 5UTR inh,PriA SSB inh,PfHsp40 rescue,PrPC TRFRET,MazF activator,PrP 5UTR single,PrPC confirm,LD9 tox
Cc1ccc(C(C)C)c(OCc2ccc(C(=O)N/N=C/c3cccc(O)c3O)cc2)c1,62*,x,0,43*,-25,65*,29*,19*
Cn1nccc1C(=O)N1CCN(c2ccccc2Cl)CC1,-11,-18,1,-1,-2,x,x,x
Oc1cc(OCc2ccccc2)ccc1-c1[nH]ncc1-c1ccccc1,0,1,u,-1,-6,x,x,x
O=C1N(c2ccccc2)C[C@@H]2C[C@@H](c3cc4ccccc4o3)N3CCC[C@@]123,59*,-8,-1,40*,2,74*,54*,25*
CSc1ccc(/C=N/Nc2ccc(S(=O)(=O)Nc3ccccc3C(=O)O)cc2[N+](=O)[O-])cc1,x,i,x,x,x,x,x,x
COCCNC(=O)Cc1c(C)c2c(cc(C)c3c(C(C)(C)C)coc32)oc1=O,-16,7,1,0,5,x,x,x
OCC[C@H]1C[C@H](O)[C@@H](O)[C@@]2(Cc3ccccc3CO2)O1,-10,-1,-1,1,8,x,x,x
CC1=CC2OC3CC4OC(=O)C=CC=CC(C(C)O)OCC(O)C5(C)OC5C(=O)OCC2(CC1O)C4(C)C31CO1 (centres undefined),94*,x,x,89*,0,93*,96*,60*
CC1=CC2OC3CC4OC(=O)C=CC=CC(=O)OCCC(C)C(O)C(=O)OCC2(CC1)C4(C)C31CO1 (centres undefined),94*,x,x,82*,5,93*,94*,69*
CC(=O)O[C@H]1C(=O)[C@]2(C)[C@H]([C@H](OC(=O)c3ccccc3)[C@]3(O)C[C@H](OC(=O)[C@H](O)[C@@H](NC(=O)c4ccccc4)c4ccccc4)C(C)=C1C3(C)C)[C@]1(OC(C)=O)CO[C@@H]1C[C@@H]2O,53*,0,5,28*,2,89*,25*,4
CC1=CC2OC3CC4OC(=O)/C=C/C=C/C(=O)OCCC(C)C(O)C(=O)OCC2(CC1)C4(C)C31CO1 (centres undefined),x,-25,x,x,x,x,x,x
O=S(=O)(Nc1cnc(N2CCCC2)nc1)c1ccc2ccccc2c1,x,-5,x,x,x,x,x,x
O=[N+]([O-])c1ccc(OS(=O)(=O)Cc2ccccc2)cc1,-21,-14,1,-7,10,x,x,x
CC(O)C1C=CC=CC(=O)OC2CC3OC4C5OC5(C)C(O)CC4(COC(=O)C(O)C(C)CCO1)C2(C)C31CO1 (centres undefined),70*,x,x,92*,11,83*,99*,40*
CC(C)(O)/C=C/C(=O)C(C)(O)C1C(O)CC2(C)C3CC=C4C(C=C(O)C(=O)C4(C)C)C3(C)C(=O)CC12C (centres undefined),70*,-10,-2,34*,2,90*,33*,13*
CCN(CC(=O)Nc1ccccc1C(F)(F)F)C(=O)c1ccc2c(c1)NC(=O)CS2,-28,0,-1,4,4,x,x,x
CC1CC(C)(O)CC(C(O)CC2CC(=O)NC(=O)C2)C1=O (centres undefined),64*,-7,20,83*,6,61*,97*,36*
CC(C)C[C@@H]1NC(=O)[C@H](C(C)C)NC(=O)c2cc([N+](=O)[O-])cc(I)c2NCC[C@@H](C(N)=O)NC1=O,x,-12,x,x,2,x,x,x
NC(=O)c1cn(C2OC(CO)C(O)C2O)c2ncnc(N)c12 (centres undefined),88*,-7,-2,56*,14,97*,58*,40*
COc1cc(NC(=S)NCCc2c[nH]c3ccccc23)c(OC)cc1Cl,-12,10,3,6,8,x,x,x
COc1ccc(CNC(=O)c2cc(S(=O)(=O)N3CCCC3)cn2C)cc1,-22,-8,-1,10,7,x,x,x
COc1ccc(CC2C(=O)NC(C)C(=O)N(C)C3C(=O)N(C)C(Cc4ccc(O)c(c4)Oc4ccc(cc4)C3O)C(=O)NC(C)C(=O)NC(C)C(=O)N2C)cc1 (centres undefined),53*,-1,-2,87*,14,41,95*,38*
O=C(Cc1ccccc1)Nn1c(SCC(=O)c2ccc(F)cc2)nc2ccccc2c1=O,x,7,x,x,x,x,x,x
COc1ccc(-c2nn(CCC#N)cc2C(=O)Nc2ccccc2Cl)cc1,-18,-15,-1,3,1,x,x,x
O=C(NCCn1ccnc1-c1ncccn1)c1ccc(Cl)s1,x,5,x,x,x,x,x,x
SMILES,PrP 5UTR inh,PriA SSB inh,PfHsp40 rescue,PrPC TRFRET,MazF activator,PrP 5UTR single,PrPC confirm,LD9 tox
Nc1ncnc2c(C3OC(CO)C(O)C3O)c[nH]c12 (centres undefined),95*,-14,-1,57*,7,97*,61*,91*
C=C1C(=O)O[C@@H]2C[C@@H](C)[C@@H]3C=CC(=O)[C@@]3(C)[C@@H](OC(=O)CC(=O)O[C@H]3[C@@H]4C(=C)C(=O)O[C@@H]4C[C@@H](C)[C@@H]4C=CC(=O)[C@]43C)[C@H]12,95*,-4,0,98*,3,98*,99*,99*
CC1=CC(C)CC(C)OC(=O)CC(c2ccc(O)cc2)NC(=O)C(Cc2c(Br)[nH]c3ccccc23)N(C)C(=O)C(C)NC(=O)C(C)C1 (centres undefined),74*,9,7,32*,3,95*,25*,11*
CNc1c2cccc(C)c2nc2c(C(=O)NCCN(C)C)cccc12,96*,-8,1,29*,i,96*,62*,59*
COC(=O)C[C@H]1C[C@H]2c3cc(NS(=O)(=O)c4cccc(OC)c4)ccc3O[C@H]2[C@@H](CO)O1,x,x,x,7,7,x,x,x
OCC1OC(n2ccc3c(NO)ncnc32)C(O)C1O (centres undefined),89*,x,0,53*,-10,85*,44*,92*
N#Cc1cn(C2OC(CO)C(O)C2O)c2ncnc(N)c12 (centres undefined),58*,-11,-1,26*,-2,75*,30*,40*
CC1CCOC(=O)C=CC=CC(=O)OC2CC3OC4C5OC5(C)C(O)CC4(COC(=O)C1O)C2(C)C31CO1 (centres undefined),82*,x,x,84*,8,92*,101*,46*
CCOC(=O)NC(=O)CSc1ccccn1,-20,-8,-1,2,-3,x,x,x

# Bioassay records: PubChem, several laboratories
